Assay [1] concerns the target Estrogen receptor (Homo sapiens) (UniProt P03372). As to the kind of experiment: qHTS assay for small molecule antagonists of estrogen receptor alpha signaling (AID 588513; active means well fitted curve in the direction sought with a large enough effect in the signal ratio, with a control signal flat, not every such curve was filed as active; the % refers to the signal ratio; further: on the % scale 0 is the no-effect control and ±100 the full control effect). In outline: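 Antagonist-mode qHTS in ER-alpha-UAS-bla HEK 293 cells: compound titration, 0.5nM estradiol for 18 h, CCF4 fluorescence, Hill-derived IC50.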
On the technique in general: In qHTS, concentration-response curves come from the screen itself.

Assay [2] concerns the target Bile acid receptor (Homo sapiens) (UniProt Q96RI1). As to the kind of experiment: qHTS assay for small molecule agonists of farnesoid X receptor signaling (AID 588527).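 Further: 0% = vehicle basal and 100% = reference agonist.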 Conditions: HEK293T FXR-UAS-bla, beta-lactamase ratio, 16 h; stronger effect = higher value. Summed up: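 Quantitative HTS used FXR-UAS-bla HEK293T cells with 16 h compound incubation at 37 C. EC50 values came from concentration-response curves normalized to chenodeoxycholic acid.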

The target in assay [3] is Glucocorticoid receptor (Homo sapiens) (UniProt P04150). As to the kind of experiment: qHTS assay for small molecule agonists of glucocorticoid receptor signaling (AID 588532; active means well fitted curve in the direction sought with a large enough effect in the signal ratio, with a control signal flat; the % refers to the signal ratio;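 further: 100% = dexamethasone at 0.1 µM and 0% = DMSO only wells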). The settings on record: HeLa MMTV-bla, beta-lactamase ratio, agonist, 18 h; stronger effect = higher value; percent of dexamethasone control, DMSO zero. In outline: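 MMTV-bla HeLa, beta-lactamase reporter; medium with 1% charcoal/dextran-stripped FBS; cpds up to 92 uM, 18 h, 37 C; CCF4 readout 460/530 nm; Hill fit → EC50, efficacy vs 0.1 uM dexamethasone = 100%.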

Assay [4] has the same target. As to the kind of experiment: qHTS assay for small molecule antagonists of glucocorticoid receptor signaling (AID 588533; active means well fitted inhibition curve with a large enough effect in the signal ratio, with a control signal flat, not every such curve was filed as active; the % refers to the signal ratio;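 further: cells stimulated with 2 nM dexamethasone as agonist; on the % scale 0 is the no-effect control and ±100 the full control effect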). In outline: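 Antagonist-mode qHTS: compound titrations added to GRE-bla HeLa cells, then dexamethasone 2 nM final; 18 h, 37 C. CCF4 FRET fluorescence normalized to dexamethasone and DMSO; IC50 from Hill fit.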
In assay [5] the target is Peroxisome proliferator-activated receptor delta (Homo sapiens) (UniProt Q03181). As to the kind of experiment: qHTS assay for small molecule agonists of peroxisome proliferator-activated receptor delta signaling (AID 588534).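 Further: 0% = DMSO basal wells and 100% = positive control agonist at 10 µM.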 In outline:
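Agonist-mode qHTS; reporter cells, 5 hrs 37 C pre-incubation; compound titration, 18 hrs 37 C; CCF4 dye, 2 hrs RT; fluorescence read. EC50/efficacy via Hill fit.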

Assay [6] is described as follows: qHTS assay for small molecule antagonists of peroxisome proliferator-activated receptor delta signaling (AID 588535; active means well fitted inhibition curve with a large enough effect in the signal ratio, with a control signal flat, not every such curve was filed as active; the % refers to the signal ratio;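 on max response: cells co-treated with a PPAR-delta agonist as stimulator during compound exposure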). The settings on record: HEK293T PPARd-UAS-bla, beta-lactamase FRET ratio, 18 h; 460 nm channel. Summed up:
(§1)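 Inhibition of PPAR-delta response element-driven beta-lactamase expression is measured in HEK293T cells exposed to a compound titration series for 18 hrs at 37 C. Half-maximal inhibition comes from Hill equation fitting.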

In assay [7] the target is Peroxisome proliferator-activated receptor delta (Homo sapiens) (UniProt Q03181). Described as above. Summed up:
as §1

In assay [8] the target is Peroxisome proliferator-activated receptor gamma (Homo sapiens) (UniProt P37231). As to the kind of experiment: qHTS assay for small molecule agonists of peroxisome proliferator-activated receptor gamma signaling (AID 588536; active means well fitted curve in the direction sought with a large enough effect in the signal ratio, with a control signal flat, not every such curve was filed as active; the % refers to the signal ratio;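 further: 0% = DMSO basal wells and 100% = rosiglitazone at 2 µM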). In outline:
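Using GeneBLAzer HEK293 cells, response was quantified by CCF4 fluorescence and normalized between basal DMSO (0%) and rosiglitazone 2 uM (100%); curves yielded half-maximal stimulation concentration and efficacy.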

Assay [9] has the same target. As to the kind of experiment: qHTS assay for small molecule antagonists of peroxisome proliferator-activated receptor gamma signaling (AID 588537; active means well fitted inhibition curve with a large enough effect in the signal ratio, with a control signal flat, not every such curve was filed as active; the % refers to the signal ratio;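 further: reporter cells co-stimulated with 50 nM rosiglitazone agonist during compound treatment; % of control where 0% means no effect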). Summed up:
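Compounds are tested as concentration series for inhibition of rosiglitazone-driven (50 nM) reporter expression in GeneBLAzer PPAR-gamma-UAS-bla HEK293 cells. After 16 h at 37 C, CCF4 substrate is added for 2 h at room temperature and blue/green fluorescence is measured.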

The target in assay [10] is Thyroid hormone receptor beta (Homo sapiens) (UniProt P10828). As to the kind of experiment: qHTS assay for small molecule agonists of thyroid hormone receptor beta signaling (AID 588545).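 Further: 0% = DMSO only and 100% = 10 nM T3.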 Summed up: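 TR-UAS-bla-GripTite HEK 293 cells in medium with 2% charcoal/dextran FBS, 0.1 mM NEAA and 1 mM sodium pyruvate were treated with titrated compounds for 18 hrs at 37 C. Beta-lactamase reporter was read with CCF4 dye (ex 405, em 460/530 nm); EC50 from Hill fits.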

For assay [11] the target is unchanged. As to the kind of experiment: qHTS assay for small molecule antagonists of thyroid hormone receptor beta signaling (AID 588547; active means well fitted inhibition curve with a large enough effect in the signal ratio, with a control signal flat, not every such curve was filed as active; the % refers to the signal ratio;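 further: cells stimulated with 0.4 nM T3 agonist during compound exposure; on the % scale 0 is the no-effect control and ±100 the full control effect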). The settings on record: TR-UAS-bla HEK293, beta-lactamase ratio, antagonist mode, 18 h. In outline: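 TR-UAS-bla GripTite HEK293 cells in 2% charcoal/dextran FBS medium were preincubated 4 h at 37 C, given compound (0.59 nM to 92 uM) plus 0.4 nM T3 (final) for 18 h, then CCF4 for 2 h at RT; Hill fit gave IC50.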

Assay [12] in a line: qHTS assay for small molecule activators of the nuclear factor-kappa B (NF-kB) signaling pathway (AID 651749; active means well fitted activation curve with a large enough effect in the signal ratio; the % refers to the signal ratio; further: % of control where 0% means no effect). Conditions: NF-kB-bla ME-180 cells, beta-lactamase FRET ratio, 16 h; stronger effect = higher value. In outline:
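Human ME-180 cervical cells with an NF-kB-bla construct; compounds added via 23 nL pin transfer, DMSO as vehicle; incubation 16 hr. Reporter activity measured by FRET disruption.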

Assay [13] is described as follows: qHTS assay for small molecule disruptors of the mitochondrial membrane potential - 5 hr assay (AID 651755). Further: on the % scale 0 is the no-effect control and ±100 the full control effect; nearly all actives have a fitted effect of over 40% in size. In outline:
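Seed HepG2 overnight, add compound, incubate 5 hr at 37C and 5% CO2, stain 30 min with Mito-MPS, then measure monomer (490/535 nm) and aggregate (540/590 nm) fluorescence.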

Assay [14] addresses Tumor necrosis factor (Homo sapiens) (UniProt P01375). As to the kind of experiment: qHTS assay to identify small molecules that stimulate Tumor Necrosis Factor-alpha (TNF-alpha) secretion (AID 651757; active means well fitted curve in the direction sought with a large enough effect in the signal ratio; the % refers to the signal ratio; further: 0% is about no effect). Summed up: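 Human monocytic THP-1 cells are plated, treated with compound and held at 37 C for 17 hrs. Labeled anti-TNF-alpha antibody mixture is then added; after 3 hr at room temperature, TR-FRET signal reports secreted TNF-alpha.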

The nature of assay [15]: qHTS assay for environmental chemicals that activate the Aryl hydrocarbon Receptor (AhR) signaling pathway (AID 651777; active means well fitted curve in the direction sought with a large enough effect; an effect the other way counts as inactive or inconclusive; further: nearly all actives have a fitted effect of over 15% in size; further: potency means the concentration at half of the fitted maximal effect; on activation: % of control where 0% means no effect). The settings on record: 1A2-DRE human hepatoma cells, luciferase, 24 h; activation: stronger effect = higher value. Summed up:
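Concentration–response screening used 1,200 1A2-DRE cells per well, 24 hr compound exposure (37 C, 5% CO2), and One-Glo luminescence as the AhR-driven CYP1A2 reporter signal.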

For assay [16], the target named is Vitamin D3 receptor (Homo sapiens) (UniProt P11473). As to the kind of experiment: qHTS assay for small molecule agonists of vitamin D receptor signaling (AID 588543).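 Further: 0% = DMSO basal and 100% = reference agonist control.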 Summed up: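 Measured: β-lactamase reporter activity (CCF4, 405 nm excitation, 460/530 nm emission) in HEK293T VDR-UAS-bla cells after 16 h compound exposure at 37 °C. Normalization against 50 nM 1α,25-dihydroxyvitamin D3 and DMSO; Hill-fit EC50.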

Assay [17] can be described thus: qHTS assay for small molecule agonists of the antioxidant response element (ARE) signaling pathway measured by Nrf2-dependant transcriptional activity (AID 720636; active means well fitted curve in the direction sought with a large enough effect in the repeat runs; an effect the other way counts as inactive or inconclusive;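 further: HepG2 cells with an ARE-driven luciferase reporter; % of control where 0% means no effect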). In outline: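 Attachment 6 hr at 37 C, then compound versus DMSO vehicle for 16 hr in ARE-luc HepG2 cells (1% dialyzed FBS); luminescence recorded 30 min after ONE-Glo addition at room temperature.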

Assay [18] has as its target Nuclear receptor ROR-gamma (Homo sapiens) (UniProt P51449). As to the kind of experiment: qHTS assay for small molecule antagonists of the retinoid-related orphan receptor gamma (ROR-gamma) signaling pathway (AID 651802; active means well fitted curve in the direction sought with a large enough effect; an effect the other way counts as inactive or inconclusive;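 further: CHO cells with doxycycline-induced ROR-gamma expression; on the % scale 0 is the no-effect control and ±100 the full control effect; nearly all actives have a fitted effect of over 60% in size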). Summed up: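 Steps: cells dispensed; compound or DMSO transferred by pin tool; doxycycline added to induce the ROR response element-driven luciferase; plates held 16hr at 37C; ONE-Glo added and luminescence measured.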

A short description of assay [19]: Cell Viability - NIH 3T3 (AID 541; active means well fitted curve in the direction sought with a large enough effect; an effect the other way counts as inactive or inconclusive;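 further: cells exposed to compound for 40 hours; plate controls were DMSO alone for no effect and tamoxifen positive control for full effect; nearly all actives have a fitted effect of over 25% in size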). Conditions: NIH 3T3 cell viability, qHTS; activity change, negative = cytotoxicity: at 92.2 µM (top of the series). Summed up: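 Cells seeded at 1000/well, rested 5 hr at 37 °C, then dosed and incubated 40 hr at 37 °C. CellTiter-Glo added, 20 min room temperature, luminescence read. AC50 by Hill fit.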
A short description of assay [20]: qHTS assay to identify small molecules that stimulate interleukin-8 (IL-8) secretion (AID 651758; active means well fitted activation curve with a large enough effect in the signal ratio; the % refers to the signal ratio; further: 0% is about no effect). In outline:
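Quantitative HTS in THP-1 monocytic cells at 2000 cells per well, with 16 hrs compound incubation at 37 C. IL-8 in the medium was then quantified by HTRF immunoassay, read after 1-3 hrs at room temperature.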

“And” between values parts separate entries of the source, which are not always exact repeats. Identical values can stand only once. Results filed as inconclusive are left out. The source made the active and inactive calls. Unless noted, the call rests on the fitted dose curve.

Chain of Estrogen receptor (Homo sapiens) (P03372 whole entry, looked up): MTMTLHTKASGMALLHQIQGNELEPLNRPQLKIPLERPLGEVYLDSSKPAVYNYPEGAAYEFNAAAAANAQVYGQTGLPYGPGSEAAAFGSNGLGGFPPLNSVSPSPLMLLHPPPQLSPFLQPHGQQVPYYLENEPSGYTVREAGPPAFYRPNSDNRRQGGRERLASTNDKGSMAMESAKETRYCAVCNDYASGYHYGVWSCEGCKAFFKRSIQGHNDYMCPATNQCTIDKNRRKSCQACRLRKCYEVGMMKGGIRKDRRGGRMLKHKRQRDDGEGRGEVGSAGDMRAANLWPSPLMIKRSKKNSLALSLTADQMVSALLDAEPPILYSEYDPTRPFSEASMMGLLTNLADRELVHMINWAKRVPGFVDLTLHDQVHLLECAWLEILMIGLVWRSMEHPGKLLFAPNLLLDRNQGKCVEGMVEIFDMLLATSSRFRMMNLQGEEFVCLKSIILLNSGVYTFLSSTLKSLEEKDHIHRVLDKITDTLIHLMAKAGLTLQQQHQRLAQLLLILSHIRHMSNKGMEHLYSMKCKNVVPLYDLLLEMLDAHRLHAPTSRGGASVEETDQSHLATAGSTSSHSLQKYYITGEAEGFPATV
Chain of Vitamin D3 receptor (Homo sapiens) (P11473 whole entry, looked up): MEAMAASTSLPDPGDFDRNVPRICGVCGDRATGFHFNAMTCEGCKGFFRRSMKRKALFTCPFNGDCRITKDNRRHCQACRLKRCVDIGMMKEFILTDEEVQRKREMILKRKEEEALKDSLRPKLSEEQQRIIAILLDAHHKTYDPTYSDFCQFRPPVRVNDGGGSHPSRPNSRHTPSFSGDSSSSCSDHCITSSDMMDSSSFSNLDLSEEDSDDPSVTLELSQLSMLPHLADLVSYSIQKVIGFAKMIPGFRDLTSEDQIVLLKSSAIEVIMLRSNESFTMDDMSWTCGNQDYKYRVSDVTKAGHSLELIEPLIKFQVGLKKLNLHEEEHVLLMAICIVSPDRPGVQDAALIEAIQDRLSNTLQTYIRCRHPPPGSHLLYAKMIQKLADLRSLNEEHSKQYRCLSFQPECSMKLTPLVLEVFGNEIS
Chain of Bile acid receptor (Homo sapiens) (Q96RI1 whole entry, looked up): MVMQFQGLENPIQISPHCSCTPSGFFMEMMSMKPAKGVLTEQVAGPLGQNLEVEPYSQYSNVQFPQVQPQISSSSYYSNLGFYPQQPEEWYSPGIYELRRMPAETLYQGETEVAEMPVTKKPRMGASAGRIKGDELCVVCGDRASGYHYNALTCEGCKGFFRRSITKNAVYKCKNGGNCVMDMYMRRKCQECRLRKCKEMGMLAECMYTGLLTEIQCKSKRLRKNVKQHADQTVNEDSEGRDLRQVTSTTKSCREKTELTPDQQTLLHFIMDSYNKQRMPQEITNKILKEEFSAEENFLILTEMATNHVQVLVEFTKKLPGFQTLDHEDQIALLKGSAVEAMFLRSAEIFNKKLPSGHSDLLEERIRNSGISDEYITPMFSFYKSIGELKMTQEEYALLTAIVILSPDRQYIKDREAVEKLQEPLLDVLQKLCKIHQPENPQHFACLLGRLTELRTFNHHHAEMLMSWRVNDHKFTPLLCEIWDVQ
Chain of Nuclear receptor ROR-gamma (Homo sapiens) (P51449 whole entry, looked up): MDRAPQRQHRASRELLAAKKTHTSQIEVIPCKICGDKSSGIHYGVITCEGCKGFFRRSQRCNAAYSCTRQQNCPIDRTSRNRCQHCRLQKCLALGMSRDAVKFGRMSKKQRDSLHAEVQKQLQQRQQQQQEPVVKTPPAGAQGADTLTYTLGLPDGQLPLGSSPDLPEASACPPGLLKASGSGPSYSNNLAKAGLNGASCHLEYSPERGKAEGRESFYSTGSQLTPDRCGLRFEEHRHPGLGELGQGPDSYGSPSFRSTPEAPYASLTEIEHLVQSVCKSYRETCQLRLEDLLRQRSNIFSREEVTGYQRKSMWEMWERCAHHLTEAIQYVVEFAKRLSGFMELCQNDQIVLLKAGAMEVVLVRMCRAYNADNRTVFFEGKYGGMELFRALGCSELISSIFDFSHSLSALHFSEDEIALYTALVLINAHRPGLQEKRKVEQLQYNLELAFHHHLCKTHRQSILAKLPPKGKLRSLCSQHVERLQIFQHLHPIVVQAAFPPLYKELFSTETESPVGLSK
Chain of Peroxisome proliferator-activated receptor gamma (Homo sapiens) (P37231 whole entry, looked up): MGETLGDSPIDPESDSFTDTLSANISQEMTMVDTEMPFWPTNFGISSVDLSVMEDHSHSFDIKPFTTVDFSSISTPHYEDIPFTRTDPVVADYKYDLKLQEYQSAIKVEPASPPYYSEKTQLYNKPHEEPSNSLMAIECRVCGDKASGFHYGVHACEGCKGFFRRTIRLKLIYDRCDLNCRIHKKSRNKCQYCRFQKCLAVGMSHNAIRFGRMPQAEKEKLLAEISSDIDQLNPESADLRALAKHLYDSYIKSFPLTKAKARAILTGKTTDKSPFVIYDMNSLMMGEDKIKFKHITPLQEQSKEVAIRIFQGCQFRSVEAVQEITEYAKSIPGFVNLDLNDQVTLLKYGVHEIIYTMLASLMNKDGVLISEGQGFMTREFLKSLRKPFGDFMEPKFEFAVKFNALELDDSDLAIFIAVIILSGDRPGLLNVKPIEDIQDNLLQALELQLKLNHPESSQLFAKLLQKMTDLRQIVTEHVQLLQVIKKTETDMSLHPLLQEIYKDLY
Chain of Peroxisome proliferator-activated receptor delta (Homo sapiens) (Q03181 whole entry, looked up): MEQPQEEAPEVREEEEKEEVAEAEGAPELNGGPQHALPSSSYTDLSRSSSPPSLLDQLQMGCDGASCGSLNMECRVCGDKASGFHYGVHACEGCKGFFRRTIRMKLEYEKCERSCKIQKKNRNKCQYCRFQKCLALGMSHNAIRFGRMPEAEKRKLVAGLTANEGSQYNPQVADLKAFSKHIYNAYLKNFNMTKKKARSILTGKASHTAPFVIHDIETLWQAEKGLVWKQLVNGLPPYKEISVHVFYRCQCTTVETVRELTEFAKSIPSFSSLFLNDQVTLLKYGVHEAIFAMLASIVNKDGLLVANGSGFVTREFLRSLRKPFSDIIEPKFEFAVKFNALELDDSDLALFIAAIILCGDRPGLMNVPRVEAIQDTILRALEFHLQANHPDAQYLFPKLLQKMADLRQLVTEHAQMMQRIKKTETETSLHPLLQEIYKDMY
Chain of Thyroid hormone receptor beta (Homo sapiens) (P10828 whole entry, looked up): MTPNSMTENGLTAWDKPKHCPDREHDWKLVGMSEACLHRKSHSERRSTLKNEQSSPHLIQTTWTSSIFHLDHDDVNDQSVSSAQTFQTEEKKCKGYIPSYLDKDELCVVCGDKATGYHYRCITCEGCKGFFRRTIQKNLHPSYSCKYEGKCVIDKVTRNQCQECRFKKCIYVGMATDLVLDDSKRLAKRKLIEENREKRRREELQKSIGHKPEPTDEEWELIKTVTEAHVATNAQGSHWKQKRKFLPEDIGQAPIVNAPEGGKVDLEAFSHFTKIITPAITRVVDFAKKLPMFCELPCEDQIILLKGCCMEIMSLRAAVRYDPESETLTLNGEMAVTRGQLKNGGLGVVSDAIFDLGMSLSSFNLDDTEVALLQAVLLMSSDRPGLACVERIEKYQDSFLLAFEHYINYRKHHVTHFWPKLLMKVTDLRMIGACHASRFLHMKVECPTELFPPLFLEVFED
Chain of Tumor necrosis factor (Homo sapiens) (P01375 whole entry, looked up): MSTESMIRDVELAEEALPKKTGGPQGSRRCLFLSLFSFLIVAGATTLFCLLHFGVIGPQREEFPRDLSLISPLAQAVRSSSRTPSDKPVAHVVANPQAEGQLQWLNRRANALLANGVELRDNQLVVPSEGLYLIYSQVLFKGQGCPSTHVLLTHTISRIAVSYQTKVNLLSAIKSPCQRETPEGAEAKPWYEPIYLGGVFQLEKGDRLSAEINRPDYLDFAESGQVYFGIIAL
Chain of Glucocorticoid receptor (Homo sapiens) (P04150 whole entry, looked up): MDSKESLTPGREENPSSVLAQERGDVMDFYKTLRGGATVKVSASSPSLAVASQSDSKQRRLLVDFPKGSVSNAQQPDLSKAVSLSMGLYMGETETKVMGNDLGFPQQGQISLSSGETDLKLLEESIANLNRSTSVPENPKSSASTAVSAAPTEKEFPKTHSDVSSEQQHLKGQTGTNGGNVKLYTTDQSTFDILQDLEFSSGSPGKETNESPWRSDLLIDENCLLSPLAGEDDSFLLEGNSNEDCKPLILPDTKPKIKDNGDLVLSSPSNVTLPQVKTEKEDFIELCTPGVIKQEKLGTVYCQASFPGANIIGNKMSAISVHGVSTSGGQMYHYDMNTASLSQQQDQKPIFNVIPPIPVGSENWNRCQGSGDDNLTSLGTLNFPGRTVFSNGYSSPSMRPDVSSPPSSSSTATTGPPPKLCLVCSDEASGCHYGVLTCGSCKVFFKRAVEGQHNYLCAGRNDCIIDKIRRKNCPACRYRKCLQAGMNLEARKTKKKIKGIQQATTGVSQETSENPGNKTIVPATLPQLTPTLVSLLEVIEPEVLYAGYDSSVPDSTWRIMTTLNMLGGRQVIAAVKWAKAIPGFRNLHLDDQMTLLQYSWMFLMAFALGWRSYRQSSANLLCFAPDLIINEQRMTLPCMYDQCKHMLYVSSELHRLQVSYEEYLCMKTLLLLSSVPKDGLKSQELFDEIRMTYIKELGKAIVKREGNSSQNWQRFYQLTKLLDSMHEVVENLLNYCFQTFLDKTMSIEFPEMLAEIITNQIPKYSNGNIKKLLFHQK

As for `NC1CCC(CC2CCC(N)CC2)CC1` (stereo not drawn), the Potency entry in assay [1], in [9], in assay [10] and in assay [13] was “inactive” in each case. In addition, the activation in [2] is -0.153% (inactive) and 0.847% (inactive); in assay [3] it was 2.97% (inactive) and -18.9% (inactive); in assay [12], -0.779% (inactive) and -0.659% (inactive); in assay [15], -0.669% (inactive) and 0.679% (inactive). Moreover, the call in [4], in [5], in [7], in assay [8] and in assay [14] was inactive. For the same compound, the max response in [6] was -9.87%. Besides, in assay [11], the activity change % (negative = inhibition) is 7.19% (inactive).

`Oc1ccc(Cl)c(Cl)c1`: the Potency result in [1], in assay [9] and in [17] was “inactive” each time. Further, the compound was called inactive in assay [5], in assay [7], in assay [16] and in assay [14]. Moreover, the max response in assay [6] is -12.5%. For the same compound, in [15], the activation is 1.35% (inactive).

For `CCCCC(=O)Cl`, the values for the activation in [2] and in assay [12] were 3.38% (inactive) and -1.31% (inactive), respectively. Also, the compound was classed as inactive in assay [4], in assay [5], in [7] and in assay [14]. Also, the max response in [6] is 20%. The Potency entry in [13], in assay [18] and in assay [17] was “inactive” throughout.

As to `[N-]=[N+]=[N-]`, the Potency result in assay [19], in assay [1], in assay [10], in assay [13] and in assay [17] was “inactive” in each case. The activation in assay [3] is -7.88% (inactive); in [12], 0.007% (inactive). Also, the call in assay [5], in [16] and in assay [14] was inactive. In [11], the activity change % (negative = inhibition) was 7.76% (inactive).

For `CC(C)(C)C(O)(CCc1ccc(Cl)cc1)Cn1cncn1` (stereo not drawn), the activation in assay [3] was 3.38% (inactive) and -5.28% (inactive); in assay [12], -0.348% (inactive) and -1.3% (inactive); in [15], 0.583% (inactive) and 1.83% (inactive). Further, the compound was called inactive in [5], in [7], in assay [8] and in assay [16]. The max response in assay [6] was -43.6% and 58.8%. The Potency result in [9], in [10], in assay [13] and in [17] was “inactive” each time. The activity change % (negative = inhibition) in [11] was -8.05% (inactive) and 4.64% (inactive).

On to `CCOP(=S)(OCC)Oc1nc(Cl)c(Cl)cc1Cl`, for which the Potency entry in [19], in [1], in assay [9], in assay [13] and in assay [17] was “inactive” in each case. Also, the activation in [2] was -1.55% (inactive) [middle of 4 runs]; in assay [3], 0.796% (inactive) [middle of 4 runs]; in [12], -1.28% (inactive) [middle of 4 runs]. Besides, the result in assay [4], in [5], in [7], in [8], in assay [16] and in assay [14] was inactive. Moreover, the max response in assay [6] turned out to be 21.6%. In addition, the activity change % (negative = inhibition) in assay [11] is 4.5% (inactive) and 5.64% (inactive) and -7.44% (inactive).

Consider `Nc1cccc2ccccc12`, for which the Potency result in assay [19], in assay [1], in assay [10], in assay [20] and in assay [18] was “inactive” throughout. The compound was classed as inactive in assay [5] and in [14]. Also, the activity change % (negative = inhibition) in assay [11] is 1.61% (inactive). In [15], the Potency is 44.7 µM (active).

Regarding `Nn1cnnc1`, the Potency entry in assay [19], in [1], in assay [9], in assay [10], in [13] and in [18] was “inactive” in each case. In addition, in assay [17], the Potency result was “inactive”. Also, the activation in assay [3] is -5.65% (inactive); in [12] it was -1.28% (inactive). Further, the compound was classed as inactive in [4], in assay [5], in [7] and in [14]. For the same compound, the max response in assay [6] is -17.8%. Besides, the activity change % (negative = inhibition) in assay [11] was 12.8% (inactive).

Values taken from PubChem BioAssay (NCATS).
